Laboratory results: PubChem BioAssay (NCI)
This is part of a sample that, as a whole, favours compounds with a hit. Of some 83,000 tested, about 20% had one in any assay.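 Values shown are percent growth following 48 h exposure of cells in 96-well plates to a single concentration of compound; below 10 was considered active.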 A number with no mark means an inactive call. The source made the active and inactive calls.

Experiments:
Experiment in all cases: NCI-60 one-dose screen, 48 h (100 = growth as untreated, 0 = no growth, -100 = all killed)
HCT-15 colon = conditions: 10 µM
HT29 colon = conditions: 10 µM
SNB-75 CNS = conditions: 10 µM
SNB-19 CNS = conditions: 10 µM
U251 CNS = conditions: 10 µM
PC-3 prostate = conditions: 10 µM
SK-MEL-5 melanoma = conditions: 10 µM
UACC-62 melanoma = conditions: 10 µM unless noted
LOX IMVI melanoma = conditions: 10 µM
SK-MEL-28 melanoma = conditions: 10 µM
SK-MEL-2 melanoma = conditions: 10 µM
EKVX NSCLC = conditions: 10 µM
SN12C renal = conditions: 10 µM
UO-31 renal = conditions: 10 µM
TK-10 renal = conditions: 10 µM unless noted
ACHN renal = conditions: 10 µM
CAKI-1 renal = conditions: 10 µM
A498 renal = conditions: 10 µM
CCRF-CEM leukemia = conditions: 10 µM
MOLT-4 leukemia = conditions: 10 µM

SMILES | growth (HCT-15 colon) | growth (HT29 colon) | growth (SNB-75 CNS) | growth (SNB-19 CNS) [%] | growth (U251 CNS) | growth (PC-3 prostate) | growth (SK-MEL-5 melanoma) | growth (UACC-62 melanoma) | growth (LOX IMVI melanoma) | growth (SK-MEL-28 melanoma) | growth (SK-MEL-2 melanoma) | growth (EKVX NSCLC) | growth (SN12C renal) [%] | growth (UO-31 renal) | growth (TK-10 renal) | growth (ACHN renal) | growth (CAKI-1 renal) | growth (A498 renal) [%] | growth (CCRF-CEM leukemia) | growth (MOLT-4 leukemia)
Cc1cc(N2CCC(N3CCCC3)CC2)nc(/N=C(\N)Nc2ccc(Cl)c(Cl)c2)n1 | -12.7% (active) | -44.6% (active) | -60.3% (active) | 90.7 | -71.8% (active) | 82.6% | -94% (active) | -82.9% (active) | -90.8% (active) | -75% (active) | -71.7% (active) | 2.57% (active) | 93.7 | -97.4% (active) | -86.3% (active) | -27.8% (active) | -40.6% (active) | 45.7 | -11.8% (active) | -19.8% (active)
CC(C)C(C#N)(C(C)C)C(C)C | 104% | 105% | 98.6% | 108 | 102% | 92.7% | 101% | 102% | 112% | 109% | 98% | 96.7% | 99.9 | 81.5% | 96% | 108% | 95.6% | 98.3 | 102% | 104%
CC(=O)OCCC(C)CCC=C(C)C (stereo not given) | 92.5% | 105% | 95.9% | 103 | 102% | 92.3% | 101% | 97.8% | 103% | 113% | 98.1% | 100% | 101 | 88% | 106% | 104% | 103% | 100 | 104% | 114%
CC1CC(O)CC(C)(C)C1 (stereo not given) | 100% | 99.9% | 94% | 104 | 101% | 94.8% | 104% | 92.4% | 102% | 112% | 105% | 98.8% | 104 | 85.6% | 102% | 107% | 98.9% | 98.7 | 96.4% | 100%
CCOC(=O)Nc1cc2c(c(N)n1)N=C(c1ccccc1)CO2 | 6.55% (active) | 12.2% | 33.5% | 37.3 | 21.8% | 29.9% | 10.2% | 34.9% | 28.5% | 47.6% | 19.1% | 33.4% | 29.3 | 21.3% | 53.3% | 49.9% | 24.2% | 52 | 13.5% | 15.7%
COC(=O)c1ccccc1Br | 99.6% | 110% | 80.5% | 96.4 | 106% | 80% | 107% | 94.4% | 98.4% | 159% | 114% | 81.4% | 92.4 | 96.4% | 103% | 105% | 102% | 104 | 109% | 94.6%
O=C(N/N=C\c1cc(Br)cc(Br)c1O)N/N=C/c1cc(Br)cc(Br)c1O | 33.6% | 105% | 49% | 68.2 | 46.1% | -1.34% (active) | 45.3% | 39% | 50.5% | 81.9% | -23.8% (active) | 69.3% | 59 | 31% | 65.5% | 52.2% | 41.4% | 70.4 | 3.69% (active) | 36.4%
Cc1cc(=O)[nH]c(NN=C2CCCC2)n1 | 106% | 107% | 89.1% | 108 | 120% | 80.7% | 115% | 100% | 110% | 113% | 107% | 107% | 104 | 91.2% | 122% | 108% | 100% | 129 | 102% | 101%
